Measurements reported in the OligoGym collection.
Note: reference of the scale not given here.

The sequences below were run against TEAD3 (assay: pooled miR-30 sensor sort-seq; sequence = guide strand). Conditions: shRNA.
TCTGACAGGATGATCTTCCGCC showed a sensor-assay potency score (higher = more potent) of 0.971.
In the case of TATAGCGTGCAATCAACTCATT, the sensor-assay potency score (higher = more potent) is reported as -1.09.
TTCTCGTCCGAGTCTTCCCCGT was tested, and the sensor-assay potency score (higher = more potent) was -0.997.
Sequence TTTCTCGTCCGAGTCTTCCCCG has a sensor-assay potency score (higher = more potent) of -0.491.
TTTGCCAAAGGAGCACACCTTG showed a sensor-assay potency score (higher = more potent) of -1.16.
TATGCAAACAGTGAGGACCTTC gave a sensor-assay potency score (higher = more potent) of -0.217.
TACTCCCGCACCTTCTTCCGAG gave a sensor-assay potency score (higher = more potent) of -0.896.
Sequence TTCTCTACCACCTGTTTGCCAA has a sensor-assay potency score (higher = more potent) of -0.68.
TTGAGGTCGGCCCAGAACTTGA showed a sensor-assay potency score (higher = more potent) of -1.66.
For TTGTTCTGCAGGACACTGGCAG, the sensor-assay potency score (higher = more potent) was -0.245.

Each sequence was assayed against TECPR1 in the same assay as above. Conditions: shRNA.
Work on TTGTCTTTCGTGTAGGTGGCGG yielded a sensor-assay potency score (higher = more potent) of -0.464.
For TAGATGTTACTGGTGCTGCTGG, the sensor-assay potency score (higher = more potent) was -0.642.
Work on TTGAGGTCAATATTGGTCCAGG yielded a sensor-assay potency score (higher = more potent) of -0.869.
TTCCACTTCTTGTCTTTCGTGT was tested, and the sensor-assay potency score (higher = more potent) was 0.613.
TCACCAACCATCTCAATCCAAC was tested, and the sensor-assay potency score (higher = more potent) was -1.66.
TATGAGGCAGGGAAGTCGCTGG was tested, and the sensor-assay potency score (higher = more potent) was -0.217.
Sequence TGTGGTACCAGCAGTCACCGGC has a sensor-assay potency score (higher = more potent) of 0.193.
In the case of TTCCACGGTATCTTCTGCGGTC, the sensor-assay potency score (higher = more potent) is reported as -0.344.
Work on TTCTTGTCTTTCGTGTAGGTGG yielded a sensor-assay potency score (higher = more potent) of -0.581.
For TTGGTCTCGTTCAGCACTGGGA, the sensor-assay potency score (higher = more potent) was -0.998.
TTGTTGGACACGTGCTCCCAGC was tested, and the sensor-assay potency score (higher = more potent) was -1.68.

Each sequence was assayed against TEF in the same assay as above. Conditions: shRNA.
Work on TCATCCTTCTGCTCGTCGGGGA yielded a sensor-assay potency score (higher = more potent) of 0.16.
TTCTTCTTGCGTCTTGTCCAGT gave a sensor-assay potency score (higher = more potent) of -0.866.
In the case of TTGCGTCTTGTCCAGTACTTTT, the sensor-assay potency score (higher = more potent) is reported as -1.72.
TATGGGATGGTCTTGTCCCAGA showed a sensor-assay potency score (higher = more potent) of -1.26.
With TACTTGGACACGATGGTCTTGC the sensor-assay potency score (higher = more potent) was -0.169.
TTGTCCAGTACTTTTCATCCTT showed a sensor-assay potency score (higher = more potent) of 0.089.
In the case of TAGACTAGGTGTCTTGCCCTGC, the sensor-assay potency score (higher = more potent) is reported as -0.327.
TAGCTCTGCTACAGGCAGCAGC showed a sensor-assay potency score (higher = more potent) of -0.912.
With TTTAGCTGCCACGTTGTTCTTC the sensor-assay potency score (higher = more potent) was -0.221.
Sequence TTGGTGACTCTAGACTAGGTGT has a sensor-assay potency score (higher = more potent) of 0.324.

These sequences were tested against TELO2 in the same assay as above. Conditions: shRNA.
Sequence TTTCTCAGCCACGTCCGCCAGC has a sensor-assay potency score (higher = more potent) of -1.03.
For TCCATCAGCACTGCCAGCCGGC, the sensor-assay potency score (higher = more potent) was -1.21.
Work on TAGGCATCGATGTGGAAGCGAA yielded a sensor-assay potency score (higher = more potent) of -1.36.
ATCATCGCTGTCCAGGTCCGAG was tested, and the sensor-assay potency score (higher = more potent) was -1.37.
Sequence TGTAAGAACAGAAGCTTCTGGG has a sensor-assay potency score (higher = more potent) of 0.738.
TTGGAGAGAGTCCACAACCGCC was tested, and the sensor-assay potency score (higher = more potent) was -1.23.
Work on TTCATCAGCCGGAAGCTGGGGC yielded a sensor-assay potency score (higher = more potent) of 0.0431.
TTCTGGGTCATCACAAACTGGG showed a sensor-assay potency score (higher = more potent) of -0.844.
Work on TTCTTGTTCTTCACCACCAGGT yielded a sensor-assay potency score (higher = more potent) of -0.407.
